# In PubChem BioAssay:
# Activity calls are given as the source filed them.
# Tests used:
# [1] = small molecules captured by biotinylated probe aFSTL3 – biochemical, small-molecule microarray, fluorescence 635/667, stem cell growth factor project, primary screen (AID 1064); settings: higher = more signal;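 note: measures binding of the biotinylated anti-FSTL3 antibody to printed compounds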
# [2] = binders from COS7 lysate, DM2A8 probe, primary screen, torsin A project, cell lysate, small-molecule microarray, fluorescence 635/667 (AID 1065); settings: higher = more signal, COS7 lysate expressing mutant human TOR1A
# [3] = small molecules captured by biotinylated probe aFGF2 – biochemical, small-molecule microarray, fluorescence 635/667, stem cell growth factor project, primary screen (AID 1067); settings: higher = more signal;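 note: measures binding of biotinylated aFGF2 protein to printed compounds on slides; z-score merges feature fluorescence and signal-to-noise across triplicate slides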
# [4] = small molecules captured by biotinylated probe aFGF10 – biochemical, small-molecule microarray, fluorescence 635/667, stem cell growth factor project, primary screen (AID 1071); settings: higher = more signal;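 note: score merges 667 nm spot intensity and signal to noise from triplicate slides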
# [5] = target: Neurogenic locus notch homolog protein 2 (Homo sapiens) (UniProt Q04721); test: small molecules binding Notch2 protein – biochemical, small-molecule microarray, 635 nm fluorescence, stem cell growth factors, primary screen (AID 1073); settings: higher = more signal
# [6] = target: Pro-neuregulin-1, membrane-bound isoform (Homo sapiens) (UniProt Q02297); test: small molecules binding neuregulin-1 protein – biochemical, small-molecule microarray, fluorescence 635/667, psychiatric disease protein project, primary screen (AID 1075); settings: NRG1 binding, 635 nm fluorescence, higher = more signal;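 note: score combines 667 nm spot fluorescence with signal to noise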
# [7] = tested on: Neuregulin-1 EGF-like domain; test: small molecules binding NRG1 EGF domain – biochemical, small-molecule microarray, 635 nm fluorescence, primary screen (AID 1081); settings: higher = more signal;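 note: binding of the protein to compounds printed on small-molecule microarray slides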
# [8] = FRG1 expression reporter modulators in myotubes – cell-based, C2C12 myotubes, firefly/Renilla luciferase, luminescence, FRG1 inhibition for FSHD, primary screen (AID 1084); settings: FRG1 promoter luciferase, higher = more signal, called active from +8 up or from −8 down
# [9] = small molecules captured by biotinylated probe aFST – biochemical, small-molecule microarray, fluorescence 635/667, stem cell growth factor project, primary screen (AID 1086); settings: higher = more signal;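 note: score merges 667 nm fluorescence with signal-to-noise of each printed compound spot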
# [10] = binders of probe aHhip on microarray, primary screen, stem cell growth factor project, biochemical, small-molecule microarray, fluorescence 635/667 (AID 1087); settings: higher = more signal;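 note: score merges spot fluorescence at 667nm with spot signal to noise ratio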
# [11] = tested on: PRMT1 (protein arginine N-methyltransferase 1); test: small molecules binding arginine methyltransferase PRMT1 – biochemical, small-molecule microarray, 635 nm fluorescence, primary screen (AID 1088); settings: higher = more signal;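 note: binding of Prmt1 protein to compounds spotted on small-molecule microarray slides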
# [12] = growth effects on S. cerevisiae YJM789 – YJM789 clinical isolate, OD600, 24 h, basal, primary screen (AID 1089); settings: higher = more signal, called active from +8 up or from −8 down;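 note: growth of clinical yeast isolate S. cerevisiae YJM 789 seeded 1000 cells per well; test concentration not given here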
# [13] = S. pombe growth modifiers, basal conditions – strain 972, OD600, 24 h, no modulator, primary screen (AID 1090);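 note: basal condition with compound alone and no growth modifier present; test concentration not given here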; settings: S. pombe 972 growth, higher = more signal, called active from +8 up or from −8 down
# [14] = budding yeast growth modifiers under rapamycin – strain BY4716, OD600, 96 h, primary screen (AID 1091); note: test concentration not given here; settings: S. cerevisiae BY4716 + rapamycin, higher = more signal, called active from +8 up or from −8 down
# [15] = target: Torsin-1A-interacting protein 2 (Homo sapiens) (UniProt Q8NFQ8); test: small molecules binding lysate-expressed LULL1 – cell lysate, human LULL1 lysate, 635/667 nm fluorescence, primary screen (AID 1092); settings: small-molecule microarray, hLULL1 lysate binding, 635 nm fluorescence; higher = more signal;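 note: probe is lysate of COS7 cells overexpressing human LULL1; score merges per-feature 667 nm fluorescence with signal-to-noise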
# [16] = optical density change of DRC41 E. coli – strain DRC41, OD650, 24 h, E. coli filamentation project, primary screen (AID 1093);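 note: MC1000 strain lacking acrAB efflux and sulA so SOS filamentation is blocked; test concentration not given here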; settings: E. coli DRC41 growth, higher = more signal, called active from +8 up or from −8 down
# [17] = probe aLefty2 binding to arrayed compounds – biochemical, biotinylated probe, 635/667 nm fluorescence, primary screen (AID 1094); settings: small-molecule microarray, higher = more signal;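 note: score merges spot fluorescence near 667 nm with spot signal-to-noise ratio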
# [18] = tested on: Noggin (protein binding on small-molecule microarray); test: small molecules binding Noggin protein – biochemical, 635/667 nm fluorescence, primary screen (AID 1095); settings: 635 nm fluorescence, higher = more signal;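 note: score merges 667 nm feature fluorescence with signal to noise over triplicate slides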
# [19] = target: Neurogenic locus notch homolog protein 3 (Homo sapiens) (UniProt Q9UM47); test: small molecules binding NOTCH3 protein – biochemical, 635/667 nm fluorescence, primary screen (AID 1096); settings: small-molecule microarray, 635 nm fluorescence, higher = more signal
# [20] = probe aEGFR binding to arrayed compounds – biochemical, biotinylated probe, 635/667 nm fluorescence, primary screen (AID 1097); settings: small-molecule microarray, higher = more signal;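 note: probe is a biotinylated anti-EGFR antibody binding compounds printed on slides; score combines fluorescence near 667 nm and signal to noise of each spot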
# Chain of Torsin-1A-interacting protein 2 (Homo sapiens) (Q8NFQ8 whole entry, looked up): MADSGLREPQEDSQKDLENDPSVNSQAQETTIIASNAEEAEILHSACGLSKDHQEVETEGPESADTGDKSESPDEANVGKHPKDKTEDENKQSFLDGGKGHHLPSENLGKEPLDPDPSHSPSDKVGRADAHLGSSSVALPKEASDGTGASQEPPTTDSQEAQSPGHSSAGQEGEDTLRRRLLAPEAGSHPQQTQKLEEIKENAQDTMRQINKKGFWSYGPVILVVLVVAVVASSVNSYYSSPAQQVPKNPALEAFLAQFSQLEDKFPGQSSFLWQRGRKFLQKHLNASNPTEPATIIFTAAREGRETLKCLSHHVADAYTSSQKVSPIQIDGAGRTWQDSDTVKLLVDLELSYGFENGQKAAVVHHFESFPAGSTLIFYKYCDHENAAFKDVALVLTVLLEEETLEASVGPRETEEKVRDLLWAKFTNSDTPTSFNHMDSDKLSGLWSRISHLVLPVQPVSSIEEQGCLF
# Chain of Pro-neuregulin-1, membrane-bound isoform (Homo sapiens) (Q02297 whole entry, looked up, the tested form may be a part, canonical isoform): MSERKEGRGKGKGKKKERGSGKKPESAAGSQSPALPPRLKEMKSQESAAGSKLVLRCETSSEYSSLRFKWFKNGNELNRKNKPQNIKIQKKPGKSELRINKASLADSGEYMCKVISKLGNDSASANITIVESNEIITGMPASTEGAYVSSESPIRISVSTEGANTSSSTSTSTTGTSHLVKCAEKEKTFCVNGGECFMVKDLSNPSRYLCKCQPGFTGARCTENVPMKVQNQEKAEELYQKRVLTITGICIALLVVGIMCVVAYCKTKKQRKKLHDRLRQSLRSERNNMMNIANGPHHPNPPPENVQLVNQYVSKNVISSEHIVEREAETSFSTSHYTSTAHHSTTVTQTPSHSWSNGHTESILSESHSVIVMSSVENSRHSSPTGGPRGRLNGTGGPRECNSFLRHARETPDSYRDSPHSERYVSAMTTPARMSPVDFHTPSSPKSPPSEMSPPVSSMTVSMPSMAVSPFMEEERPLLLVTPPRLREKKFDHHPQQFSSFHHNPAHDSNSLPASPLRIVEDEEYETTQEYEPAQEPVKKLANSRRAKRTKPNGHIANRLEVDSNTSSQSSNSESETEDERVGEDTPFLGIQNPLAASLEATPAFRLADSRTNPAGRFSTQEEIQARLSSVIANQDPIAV
# Chain of Neurogenic locus notch homolog protein 3 (Homo sapiens) (Q9UM47 whole entry, looked up): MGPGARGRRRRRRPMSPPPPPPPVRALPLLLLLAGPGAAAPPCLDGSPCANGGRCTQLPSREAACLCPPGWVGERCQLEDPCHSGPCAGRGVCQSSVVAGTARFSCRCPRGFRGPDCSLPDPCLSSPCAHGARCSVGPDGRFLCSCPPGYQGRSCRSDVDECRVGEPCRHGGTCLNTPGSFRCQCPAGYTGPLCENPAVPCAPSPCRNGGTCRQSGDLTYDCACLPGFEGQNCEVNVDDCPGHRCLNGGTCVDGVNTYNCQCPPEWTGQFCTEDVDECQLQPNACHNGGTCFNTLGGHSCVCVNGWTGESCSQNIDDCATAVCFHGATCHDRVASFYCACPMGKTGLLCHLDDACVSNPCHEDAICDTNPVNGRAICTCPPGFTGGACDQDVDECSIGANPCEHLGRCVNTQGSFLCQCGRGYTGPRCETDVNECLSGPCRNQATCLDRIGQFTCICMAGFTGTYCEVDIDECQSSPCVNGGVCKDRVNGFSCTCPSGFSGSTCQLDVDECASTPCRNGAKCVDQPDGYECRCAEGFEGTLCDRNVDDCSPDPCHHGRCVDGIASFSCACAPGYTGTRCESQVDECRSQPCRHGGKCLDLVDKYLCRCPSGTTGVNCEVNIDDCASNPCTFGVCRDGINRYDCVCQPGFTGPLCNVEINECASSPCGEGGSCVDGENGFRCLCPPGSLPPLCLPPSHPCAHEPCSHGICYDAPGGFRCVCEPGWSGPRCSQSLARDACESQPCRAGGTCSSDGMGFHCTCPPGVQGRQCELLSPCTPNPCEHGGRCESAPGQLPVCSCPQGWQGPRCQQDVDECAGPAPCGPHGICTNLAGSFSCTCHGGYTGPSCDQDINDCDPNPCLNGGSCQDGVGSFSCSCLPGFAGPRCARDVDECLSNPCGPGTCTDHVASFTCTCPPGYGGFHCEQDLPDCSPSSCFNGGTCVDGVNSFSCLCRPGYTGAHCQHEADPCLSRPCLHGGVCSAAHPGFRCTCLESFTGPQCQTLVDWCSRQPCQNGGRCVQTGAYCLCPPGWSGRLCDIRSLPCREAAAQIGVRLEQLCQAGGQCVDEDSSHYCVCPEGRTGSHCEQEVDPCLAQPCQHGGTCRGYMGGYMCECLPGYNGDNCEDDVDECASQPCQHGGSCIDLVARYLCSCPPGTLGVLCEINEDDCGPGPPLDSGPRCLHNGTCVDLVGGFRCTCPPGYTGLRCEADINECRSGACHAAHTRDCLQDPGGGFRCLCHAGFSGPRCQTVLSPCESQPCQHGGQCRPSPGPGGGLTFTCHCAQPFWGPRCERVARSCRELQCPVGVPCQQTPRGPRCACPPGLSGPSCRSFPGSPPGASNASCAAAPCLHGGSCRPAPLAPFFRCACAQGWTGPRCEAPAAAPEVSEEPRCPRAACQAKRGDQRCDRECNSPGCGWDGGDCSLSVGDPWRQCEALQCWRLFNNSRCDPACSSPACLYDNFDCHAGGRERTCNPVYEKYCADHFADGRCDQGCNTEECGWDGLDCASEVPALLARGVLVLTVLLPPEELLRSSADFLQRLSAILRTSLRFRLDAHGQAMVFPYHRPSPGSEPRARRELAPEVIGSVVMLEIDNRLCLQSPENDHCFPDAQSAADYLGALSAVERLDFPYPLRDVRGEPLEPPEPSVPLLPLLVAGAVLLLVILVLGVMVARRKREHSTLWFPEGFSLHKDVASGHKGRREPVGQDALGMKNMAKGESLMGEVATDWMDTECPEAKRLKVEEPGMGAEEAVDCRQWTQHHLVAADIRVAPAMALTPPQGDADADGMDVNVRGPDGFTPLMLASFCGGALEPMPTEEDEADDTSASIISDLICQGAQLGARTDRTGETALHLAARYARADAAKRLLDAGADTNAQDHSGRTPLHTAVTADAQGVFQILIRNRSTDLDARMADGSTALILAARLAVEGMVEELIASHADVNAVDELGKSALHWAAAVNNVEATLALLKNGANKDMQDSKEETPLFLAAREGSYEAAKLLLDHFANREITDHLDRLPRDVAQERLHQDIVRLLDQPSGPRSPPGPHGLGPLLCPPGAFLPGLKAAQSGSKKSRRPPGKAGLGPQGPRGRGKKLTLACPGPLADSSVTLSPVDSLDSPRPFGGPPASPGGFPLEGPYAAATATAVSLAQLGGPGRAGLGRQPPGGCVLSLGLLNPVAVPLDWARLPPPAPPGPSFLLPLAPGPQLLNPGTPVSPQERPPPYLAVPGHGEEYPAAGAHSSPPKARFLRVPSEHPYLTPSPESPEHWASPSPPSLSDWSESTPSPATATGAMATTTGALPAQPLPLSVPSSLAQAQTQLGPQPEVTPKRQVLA
Compound,composite z-score [1],composite z-score [2],composite z-score [3],composite z-score [4],composite z-score [5],composite z-score [6],composite z-score [7],z-score [8],composite z-score [9],composite z-score [10],composite z-score [11],z-score [12],z-score [13],z-score [14],composite z-score [15],z-score [16],composite z-score [17],composite z-score [18],composite z-score [19],composite z-score [20]
C#CCN(C(=O)OC(C)(C)C)[C@H](CO)c1ccccc1,-0.402,0.289,-0.113,0.0182,-0.148,-0.329,0.77,-0.0216 (inactive),0.115,-0.111,0.738,-0.365 (inactive),-2.99 (inactive),0.368 (inactive),0.444,-0.223 (inactive),-0.235,0.582,0.524,-0.198
COC(=O)c1ccc(OC)c(/C=C\CC(OC(=O)c2ccncc2)c2ccccc2)c1 (stereo not given),-0.273,0.285,-0.107,0.257,0.481,-0.106,-0.0115,-1.97 (inactive),0.0754,0.0514,0.264,-2.64 (inactive),-2.43 (inactive),-0.0389 (inactive),0.179,1.27 (inactive),-0.0851,0.66,0.0482,-0.0286
CCCN1C(=O)[C@@]2(c3ccc([N+](=O)[O-])cc3)CC(=O)N(C3CCCCC3)[C@@H]2c2ccc(CO)cc21,-0.439,-0.768,-0.0131,-0.201,-0.553,-0.154,1.23,0.693 (inactive),-0.479,0.137,0.254,-0.383 (inactive),1.29 (inactive),-0.117 (inactive),-0.298,-0.0384 (inactive),0.198,0.73,-0.327,0.0785
Cc1ccc(S[C@]2(C(=O)NC(C)C)CC(=O)N(Cc3ccccc3)[C@@H]2c2ccc(CO)cc2I)cc1,1.28,-0.37,-0.0303,0.176,-0.705,0.291,0.478,-0.259 (inactive),-0.26,-0.226,1.46,-1.12 (inactive),-1.15 (inactive),0.739 (inactive),2.11,0.301 (inactive),-0.102,-1.44,-0.332,-0.0146
O=C1NC(=O)C2C1C=CC(C(O)C(c1ccccc1)c1ccccc1)N2Nc1ccccn1 (stereo not given),0.473,0.521,0.162,0.951,1.05,0.604,1.25,0.723 (inactive),0.59,-0.0959,0.72,0.583 (inactive),1.44 (inactive),-0.968 (inactive),1.27,-0.519 (inactive),0.673,-0.0976,0.0943,0.389
CC(C)(C)OC(=O)CC[C@]1(C(N)=O)N=C(c2ccc(OCCCO)cc2)O[C@H]1c1ccccc1N=[N+]=[N-],0.365,-0.434,-0.0088,0.396,0.9,1.73,1.48,6.25 (inactive),0.616,0.213,0.138,1.37 (inactive),0.138 (inactive),0.467 (inactive),2.75,0.626 (inactive),0.0598,-0.165,0.206,0.141
COCCOC(=O)N1C(=O)[C@@]2(c3cc(C#CC4(O)CCCCCC4)ccc31)[C@H](C(N)=O)[C@H]1C(=O)O[C@H](c3ccccc3)[C@H](c3ccccc3)N1[C@@H]2c1ccc(OCCO)cc1,-0.243,1.08,0.0664,0.69,1.42,0.775,1.22,1.1 (inactive),0.388,0.189,1.54,1.73 (inactive),-0.0624 (inactive),5.03 (inactive),2.51,0.662 (inactive),0.0723,1.2,1.09,0.104
C=C(C(=O)CC[C@@H](OC(=O)c1ccccc1-c1ccccc1C(=O)O)c1ccc(OCCO)cc1)C(C)C,-0.49,0.235,0.0129,1.11,0.52,0.551,0.512,2.12 (inactive),0.136,0.245,1.55,-0.694 (inactive),-1.26 (inactive),-1.3 (inactive),1.25,0.416 (inactive),0.0028,1.35,1.15,-0.0755
COC(=O)[C@@]1(Cc2ccccc2)[C@H]2c3cc(C(=O)N(C)C)n(Cc4nc5ccccc5[nH]4)c3C[C@H]2CN1C(=O)c1ccccc1,1.1,1.08,0.214,0.572,1.77,2.12,1.33,-1.3 (inactive),1.37,-0.315,0.964,-0.895 (inactive),0.338 (inactive),-0.678 (inactive),3.5,0.914 (inactive),0.718,-0.307,1.06,0.135
O=C(NCC(F)(F)F)[C@@H]1c2ccccc2C(=O)N(Cc2cc(C(F)(F)F)cc(C(F)(F)F)c2)[C@H]1c1ccc(CO)cc1,-0.381,-0.147,-0.203,-0.155,0.154,1.73,1.25,-0.884 (inactive),-0.192,-0.0296,0.648,0.338 (inactive),0.459 (inactive),-0.359 (inactive),1.04,0.955 (inactive),-0.217,0.148,-0.122,-0.219
